The record followed here is PubChem BioAssay (NCI).

About 79,000 compounds went through this panel and 15% of them were active in at least one assay; those are over-represented in the sample as a whole. Unmarked numbers belong to inactive results. Activity calls are given as the source filed them. No stated cut-off is given here; in the data, active means growth inhibition above about 70%; inactive means the rest.

A short description of assay [1]: NCI Yeast Anticancer Drug Screen. Data for the rad50 strain (AID 155).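 Further: 0% = growth of vehicle-only cultures of the same strain.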 Particulars: S. cerevisiae rad50 strain growth inhibition; at 50.0 µM; hits give high values. Summed up:
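Vehicle-treated cultures provide the reference for the growth inhibition reported for compound-exposed, repair-deficient yeast.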

Assay [2] in a line: NCI Yeast Anticancer Drug Screen. Data for the mec2-1 strain (AID 157). The note with it: S. cerevisiae mec2-1 strain, at 50.0 µM, hits give high values. The method in brief: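 Vehicle-treated cultures served as reference for growth inhibition of compound-exposed mec2-1 yeast.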
A short description of assay [3]: NCI Yeast Anticancer Drug Screen. Data for the sgs1 mgt1 strain (AID 161).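 Further: 0% = growth of cultures given vehicle only.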 The note with it: S. cerevisiae sgs1 mgt1 strain, at 50.0 µM, hits give high values. Summed up: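 Mutant yeast exposed to compound; growth scored against vehicle-only wells.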
Assay [4] in a line: NCI Yeast Anticancer Drug Screen. Data for the cln2 rad14 strain (AID 165).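 Further: 0% = growth equal to vehicle treated cultures.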 The note with it: S. cerevisiae cln2 rad14 strain, at 50.0 µM, hits give high values. The method in brief: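 Each compound was tested on cln2 rad14 yeast. Inhibition of growth was calculated against vehicle-exposed controls.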
Assay [5] in a line: NCI Yeast Anticancer Drug Screen. Data for the bub3 strain (AID 167). The note with it: S. cerevisiae bub3 mutant strain, at 50.0 µM, hits give high values. Summed up: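 Mutant yeast screening strain plus compound; vehicle-treated cultures serve as the 0% inhibition reference.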
A short description of assay [6]: NCI Yeast Anticancer Drug Screen. Data for the mlh1 rad18 strain (AID 175). Particulars: S. cerevisiae mlh1 rad18 strain growth inhibition; at 50.0 µM; hits give high values. Summed up:
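Vehicle-treated cultures served as the reference for growth inhibition in a yeast strain carrying DNA damage repair alterations exposed to each compound.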

Turning to `COc1cc(C=Nc2ccccc2)ccc1OC(=O)c1ccccc1`, the growth inhibition is 15.8% in assay [1]; 23.2% in assay [2]; 17.6% in assay [3]; 28.7% in assay [4]; 16.9% in assay [5]; 14.6% in assay [6].
Turning to `CCn1c(=O)c2[nH]c(Br)nc2n(CC)c1=O`, the growth inhibition is 1.95% in assay [1]; -0.6% in assay [2]; 5.95% in assay [3]; -6.85% in assay [4]; 0.3% in assay [5]; -9.45% in assay [6].
With `COc1ccccc1C(=O)C1OC1c1ccc(Cl)cc1Cl` (configuration not stated), the growth inhibition in assay [1] is 19.1%; in assay [2] it was -9.7%; in assay [3], -6.9%; in assay [4], -32%; in assay [5] it was 6.85%; in assay [6] it was 5.05%.
As to `O=[N+]([O-])C(C(Cl)=C(Cl)Cl)=C(N1CCCCC1)N1CCCCC1`, the growth inhibition in assay [1] is -48.2%; in assay [2], -19.5%; in assay [3], -13.1%; in assay [4], -22.1%; in assay [5] it was -19.4%; in assay [6], -13.9%.
In the case of `C(=C(Sc1ccccc1)Sc1ccccc1)C(Sc1ccccc1)c1ccccc1` (configuration not stated), the growth inhibition in assay [1] was 12.5%; in assay [2] it was 21.9%; in assay [3] it was -5.35%; in assay [4] it was 10.8%; in assay [5] it was 20.7%; in assay [6] it was -13.6%.
On to `CC(C)(C)COc1ccc2c(c1)C1=NC2=NC2=NC(=NC3=NC(=NC4=NC(=N1)c1ccc(OCC(C)(C)C)cc14)c1ccc(OCC(C)(C)C)cc13)c1ccc(OCC(C)(C)C)cc12`, for which the growth inhibition in assay [1] is 12.8%; in assay [2] it was 1.1%; in assay [3], -10.1%; in assay [4], -14.6%; in assay [5], -5.45%; in assay [6], 18.4%.
`Nc1ccc(N=Nc2ccc(N)cc2)cc1`: the growth inhibition in assay [1] is 12.7%; in assay [2] it was 6.5%; in assay [3], -13.7%; in assay [4], -8.9%; in assay [5], 11.2%; in assay [6] it was 2.5%.
Take `c1ccc2c(c1)SCCc1nncn1-2`: the growth inhibition was -6.6% in assay [1]; 7.3% in assay [2]; -1.4% in assay [3]; -24.4% in assay [4]; 8.5% in assay [5]; 4.95% in assay [6].
Turning to `Cc1ccc2nc3c(C)c(Cl)c(=O)cc-3sc2c1`, the growth inhibition is 7% in assay [1]; 19.4% in assay [2]; 7.4% in assay [3]; -0.1% in assay [4]; -2.4% in assay [5]; 36.5% in assay [6].
Turning to `c1ccc(CSCCc2ccncc2)cc1`, the growth inhibition was 16.4% in assay [1]; -13.6% in assay [2]; -21.1% in assay [3]; -3.2% in assay [4]; -3.55% in assay [5]; 20.2% in assay [6].
As to `CCCCc1c(O)c(N=NC(=O)C[N+](C)(C)C)c2ccccc2c1O`, the growth inhibition in assay [1] was 31.5%; in assay [2] it was 40.2%; in assay [3], 22.8%; in assay [4], 11.6%; in assay [5], 0.85%; in assay [6], 36.9%.
Turning to `CCCCCCNC(=O)CCC(NC(=O)c1ccc(N(C)Cc2cnc3nc(N)nc(N)c3n2)cc1)C(=O)NCCCCCC` (configuration not stated), the growth inhibition in assay [1] was 18.2%; in assay [2], 17.1%; in assay [3], 19.1%; in assay [4] it was 19.9%; in assay [5], 25.4%; in assay [6] it was 28.2%.
Turning to `O=C(Nc1ccccc1C(=O)N/N=C/c1ccc(Cl)cc1)c1ccccc1Cl`, the growth inhibition in assay [1] was 49.2%; in assay [2], 27.9%; in assay [3], 22.6%; in assay [4] it was 29.6%; in assay [5], 42.1%; in assay [6], 25.8%.
Take `NCCC(=O)OC1CCCc2c(O)c3c(c(O)c21)C(=O)c1ccccc1C3=O` (configuration not stated): the growth inhibition in assay [1] was 98.8% (active); in assay [2] it was 99.4% (active); in assay [3], 99.4% (active); in assay [4] it was 98.9% (active); in assay [5], 98.8% (active); in assay [6], 99.2% (active).
Regarding `COC(=O)C1=C(C)N(NC(=O)Nc2ccccc2)C2(N)N(NC(=O)Nc3ccccc3)C(C)=C(C(=O)OC)C12C(=O)OC` (configuration not stated), the growth inhibition is -8.9% in assay [1]; 5.1% in assay [2]; 3.55% in assay [3]; 2.2% in assay [4]; 15.2% in assay [5]; -2.8% in assay [6].
Consider `Nc1ncc([N+](=O)[O-])c(N)n1`, for which the growth inhibition is 2.75% in assay [1]; 5.45% in assay [2]; 7.75% in assay [3]; 0.7% in assay [4]; -13.8% in assay [5]; 15.9% in assay [6].
As for `COc1ccc(NC(=O)CCC(=O)CC(=O)c2ccc(C)cc2)cc1`, the growth inhibition in assay [1] is -18.6%; in assay [2], 31.1%; in assay [3], 39.6%; in assay [4], -23.4%; in assay [5], 17.9%; in assay [6], 36.2%.
Regarding `O=C(Cn1c(-c2ccccc2)cc2ccccc21)N1CCOCC1`, the growth inhibition in assay [1] is -0.45%; in assay [2], -32.9%; in assay [3], -39%; in assay [4], -18.1%; in assay [5], 1.65%; in assay [6], -28.1%.
Regarding `CC1(C)CNC[C@@](C)(O)C(=O)NC(C)(C)CNC[C@@](C)(O)C(=O)N1`, the growth inhibition in assay [1] was 9.75%; in assay [2], 5.75%; in assay [3], -32.6%; in assay [4] it was 4.7%; in assay [5], -46.3%; in assay [6], -9.2%.
Regarding `CN(C)c1nnnn1-c1ccccc1`, the growth inhibition in assay [1] was 5.15%; in assay [2], 5.05%; in assay [3], 12.3%; in assay [4], -21.9%; in assay [5] it was 9.5%; in assay [6], 0.45%.
As for `COc1ccc(N2C(=O)CSC2c2c[nH]c3ccccc23)cc1` (configuration not stated), the growth inhibition in assay [1] is -39.2%; in assay [2], -43.5%; in assay [3] it was -49.6%; in assay [4] it was -16.1%; in assay [5], -44%; in assay [6] it was -47%.
For `Cc1ccc([N+](=O)[O-])c(N)c1`, the growth inhibition in assay [1] was 40.5%; in assay [2] it was 27.4%; in assay [3], 26.1%; in assay [4] it was 18.9%; in assay [5], 4.65%; in assay [6] it was 26.4%.
